Shown is part of a subset that was picked to be rich in hits.
VHR inh color = VHR1 (DUSP3) phosphatase inhibition; P51452; AID 1992; recombinant VHR phosphatase, colorimetric substrate read-out; actives 0.7% (n = 50,000); inhibition, % at 20 µM; in the data active means inhibition above about 60%
Target sequence (P51452 whole entry, looked up): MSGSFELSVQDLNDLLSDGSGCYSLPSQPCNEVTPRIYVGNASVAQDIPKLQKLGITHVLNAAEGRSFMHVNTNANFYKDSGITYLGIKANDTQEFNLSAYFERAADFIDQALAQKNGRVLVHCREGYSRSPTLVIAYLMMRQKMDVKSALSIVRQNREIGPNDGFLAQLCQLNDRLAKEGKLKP
Large screens that a line does not name were inactive.

Cc1ccc(C)n1-c1ccc(O)c(C(=O)O)c1	none
O=C1NC(=S)N(c2cccc(Cl)c2)C(=O)/C1=C\C=C\c1ccccc1[N+](=O)[O-]	VHR inh color 88.0
CCOC(=O)c1c(-c2ccccc2)nn(-c2ccccc2)c1C	none
CCN1C(=O)/C(=C\c2ccc(-c3ccccc3Cl)o2)SC1=S	none
CCOC(=O)c1c(N)sc(C)c1-c1ccc(F)cc1	none
C=CCN1C(=O)/C(=C\c2cn(C)c3ccccc23)C(=O)NC1=S	none
Cc1ccc(-c2ccc(C=C3C(=O)NC(=S)NC3=O)o2)c(Br)c1	none
COC(=O)C1=C(C)N(C)C(C)=C(C(=O)OC)C1c1cc(OC)c(OC)c(OC)c1	none
Oc1ccc(Br)cc1/C=N/Nc1cc(N2CCCC2)nc(N2CCCC2)n1	none
CCOc1ccccc1NC(=O)CN(c1ccc(Oc2ccccc2)cc1)S(C)(=O)=O	none
CCOc1cc(C=C2C(=O)NC(=S)NC2=O)ccc1OCCSc1cccc2ccccc12	none
CN(C)c1ccc(/C=C2\SC(=S)N(NC(=O)c3ccccc3Cl)C2=O)cc1	none
CCOC(=O)c1c(NC(=O)c2ccc(Cl)c(Cl)c2)sc(C(=O)Nc2ccccc2F)c1C	none
Cc1cc(/C=C2\C(=O)NC(=S)N(c3cccc(Br)c3)C2=O)c(C)n1C	none
COCCNC(=O)CN(c1c(C)cccc1C)S(C)(=O)=O	none
O=Cc1cccc(OCc2c(F)cccc2Cl)c1	none
COC(=O)c1c(N)sc2c1CCCCCC2	none
COc1ccc(/C=C2\C(=O)NC(=O)N(c3ccc(Cl)cc3)C2=O)cc1C	none
Cc1cc(=O)[nH]c2cc(-c3ccccc3)nn12	VHR inh color 97
C=CCN1C(=O)/C(=C\c2ccc(-c3cccc([N+](=O)[O-])c3)o2)C(=O)NC1=S	none
CCC(=O)N1c2ccccc2NC2=C(C(=O)CC(c3ccc(OC)cc3)C2)C1c1ccccc1 (stereo not given)	none
COc1ccc2c(c1)C1C=CCC1C(c1cccc([N+](=O)[O-])c1)N2 (stereo not given)	none
CCOC(=O)C1=C(O)/C(=C/c2ccccc2)SC1=Nc1ccccc1	none
O=C1CC(c2ccc3c(c2)OCO3)CC2=C1C(c1ccc(-c3ccccc3)cc1)Nc1ccccc1N2 (stereo not given)	VHR inh color 115
O=[N+]([O-])c1ccc(S(=O)(=O)N/N=C/c2ccc3c(c2)OCO3)cc1	none
COc1ccccc1N=C(NOCc1ccc(Cl)cc1Cl)c1nonc1N	none
Cc1cc(C)c(C#N)c(SCC(=O)Nc2cccc(C)c2C)n1	none
CN1CCN(C(=O)CN2C(=O)/C(=C/c3ccccc3)SC2=S)CC1	none
COc1cccc(N2C(=O)NC(=O)/C(=C/C=C/c3ccccc3[N+](=O)[O-])C2=O)c1	none
CCCOc1ccc(C(=O)Nc2ccc(O)cc2C(=O)O)cc1	none
CCOC(=O)c1c(-c2ccc(OC)c(OC)c2)csc1N	VHR inh color 98
CCOc1cc(/C=C2/N=C(c3ccc(NC(C)=O)cc3)OC2=O)ccc1OCc1ccccc1	VHR inh color 86
COc1ccc(-c2csc(-c3nc(-c4ccc(OC)c(OC)c4)cs3)n2)cc1OC	none
CCCCOc1ccc(C(=O)Nc2sc(C)c(CC)c2C(N)=O)cc1	VHR inh color 69.5
COc1ccc(C2/C(=C(\O)c3ccccc3)C(=O)C(=O)N2c2cccc(C)n2)cc1 (stereo not given)	none
O=C1NC(=S)NC(=O)C1=Cc1ccc(Oc2ccc([N+](=O)[O-])cn2)cc1	none
CCOC(=O)c1sc(NC(=O)c2ccc(C)c([N+](=O)[O-])c2)c(C(=O)OCC)c1C	none
Cc1c(C#N)c2nc[nH]c(=O)c2n1-c1ccccc1	none
Cc1c(Cl)ccc2c1NC(C(=O)O)C1CC=CC21 (stereo not given)	VHR inh color 84.2
CCOc1cc(/C=C2/C(=O)NC(=O)N(c3ccccc3)C2=O)ccc1OCc1ccc([N+](=O)[O-])cc1	none
CC1=NN(c2cccc(C(=O)O)c2)C(=O)/C1=C\c1cccc([N+](=O)[O-])c1	none
CCOc1cc(C=C2C(=O)NC(=O)NC2=O)ccc1OCc1ccccc1	none
COc1ccc2ccccc2c1C=Nc1ccc(Cl)c([N+](=O)[O-])c1	none
COc1cccc(/C=C2/N=C(c3ccc(NC(C)=O)cc3)OC2=O)c1	none
C=CCN1C(=O)/C(=C\c2ccc(-c3ccccc3[N+](=O)[O-])o2)C(=O)NC1=S	VHR inh color 87.8
Cc1c([N+](=O)[O-])cc2[nH]c(=O)c(=O)[nH]c2c1[N+](=O)[O-]	none
COc1cc(NS(=O)(=O)c2ccccc2)cc(OC)c1	none
Cc1cccc(C(=O)Nc2sc3c(c2C(=O)N2CCOCC2)CCCC3)c1	none
O=C(Cc1ccccc1[N+](=O)[O-])NCC1CCCO1 (stereo not given)	none
CS(=O)(=O)N(CC(=O)Nc1ccc2ccccc2c1)c1ccc(Br)cc1	none
O=C1NC(=S)N(c2cccc(Br)c2)C(=O)/C1=C/c1ccco1	VHR inh color 88.6
CCOC(=O)C(=O)Nc1ccc(S(=O)(=O)Nc2ccc(OC)cc2)cc1	none
CC1=C(C(=O)OC2CCCCCC2)C(c2ccccc2)NC(=O)N1 (stereo not given)	none
Cc1cc2nc3n(c2cc1C)CCN3	none
COc1ccc(NC(=O)COc2ccc(C)cc2Br)cc1Cl	none
Nc1ccc(Oc2ccc(N)cc2)cc1	none
O=C1NN(c2ccc(Cl)c(Cl)c2)C(=O)/C1=C/c1cccc([N+](=O)[O-])c1	VHR inh color 78.4
O=C(N/N=C/c1ccc(Cl)cc1)c1cc(-c2ccc3ccccc3c2)n[nH]1	none
O=C1C=C(NCc2ccc3c(c2)OCO3)CC(c2ccccc2)C1 (stereo not given)	VHR inh color 101
COc1cccc2c1NC(c1cccc3ccccc13)C1CC=CC21 (stereo not given)	VHR inh color 88
CCOc1ccc(N2C(=O)NC(=O)/C(=C\c3ccc(C)o3)C2=O)cc1	none
Cc1ccc(S(=O)(=O)N2CCN(C(=O)c3cccnc3)CC2)cc1	none
Nc1nonc1C(=O)N/N=C/c1cn[nH]c1-c1ccccc1	none
COC(=O)C1=C(C)N(C)C(C)=C(C(=O)OC)C1c1ccc(OC)c(OC)c1	none
COc1ccc(O)c(CN2CCN(Cc3ccc(F)cc3)CC2)c1	none
O=c1nc(/C=C/c2ccc(N3CCCC3)cc2)cc(C(F)(F)F)[nH]1	VHR inh color 108
CCOC(=O)C1=C(C)N(c2ccc(OCC)cc2)C(=O)/C1=C\c1ccco1	none
COc1ccc(S(=O)(=O)N/N=C/c2ccc3c(c2)OCO3)cc1	none
COc1ccc(C2CC(=O)C3=C(C2)Nc2ccccc2NC3c2ccc(-c3ccccc3)cc2)cc1OC (stereo not given)	none
COc1ccc(CC(=O)O/N=C(\N)c2ccc(C)cc2)cc1OC	none
Cc1ccc2sc(-c3ccc(NCc4ccc5c(c4)OCO5)cc3)nc2c1	none
CC1=NN(c2ccccc2)C(=O)/C1=C/c1cccn1-c1ccc([N+](=O)[O-])cc1	none
O=C(O)CN1C(=O)/C(=C/c2c(Cl)cccc2Cl)SC1=S	none
CCOC(=O)c1ccc(NC(=S)NC(NC(=O)c2ccc(C)cc2)C(Cl)(Cl)Cl)cc1 (stereo not given)	none
Cc1ccc(/C=C2\SC(=S)N(CC(=O)O)C2=O)o1	none
O=C1S/C(=C/c2ccc(O)c(O)c2)C(=O)N1c1ccccc1	none
O=C(O)C1Nc2ccc3ccccc3c2C2C=CCC12 (stereo not given)	VHR inh color 91.9
Cc1ccc(N=C2NC(=O)/C(=C/c3cccc(O)c3)S2)cc1Cl	none
Cc1c(C(=O)NCCO)c(-c2ccccc2)nn1-c1ccccc1	none
O=C1NC(=S)N/C1=C/c1ccc(-c2cccc(Cl)c2Cl)o1	none
C=CCN1C(=O)/C(=C\c2cccc(OS(=O)(=O)c3ccc(C)cc3)c2)SC1=S	none
O=C(COc1ccc2ccccc2c1)N1CCN(Cc2ccc3c(c2)OCO3)CC1	none
CCC(=O)N1c2ccccc2NC2=C(C(=O)CC(c3ccccc3)C2)C1c1ccc(F)cc1 (stereo not given)	VHR inh color 113.1
CCc1ccc(N2C(=O)/C(=C/c3ccc(I)o3)C(=O)NC2=S)cc1	none
O=C(CNC(=O)c1ccc(Br)cc1)c1ccc(Cl)cc1	none
Nc1ccc(Oc2ccc(N)c(N)c2)cc1N	VHR inh color 75.4
Cc1[nH]c2ccccc2c1/C=C/c1nc2ccccc2c(=O)n1-c1cccc([N+](=O)[O-])c1	VHR inh color 78.1

From PubChem
